Assay results published in PubChem BioAssay AID1159580 (chemical genetic matrix, 2015).
The whole screen tested about 5,500 compounds, of which about 2,000 (36%) were called active. Not shown: some 18% with an inconclusive outcome. Rule as the data show it: active = normalized growth mostly below about 0.91 (no sharp cut-off); inconclusive = no clear call, values can overlap the other calls; inactive = mostly above about 0.92. The list shows a part of the results.

Assay: chemical genetic growth profiling, strain panel (AID 1159580);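 also: tested at 20 µM; growth read once vehicle control cultures reached saturation at 30 °C; 1 = growth at the plate median or of vehicle wells; lower values mean less growth of the strain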
Details: growth OD
[1] = S. cerevisiae deletion strains, locus YAR019C, strain CDC15, stronger effect = lower value
[2] = S. cerevisiae deletion strains, locus YBL105C, strain PKC1, stronger effect = lower value
[3] = S. cerevisiae deletion strains, locus YBR135W, strain CKS1, stronger effect = lower value
[4] = S. cerevisiae deletion strains, locus YBR136W, strain MEC1, stronger effect = lower value
[5] = S. cerevisiae deletion strains, locus YBR160W, strain CDC28, stronger effect = lower value
[6] = S. cerevisiae deletion strains, locus YDL017W, strain CDC7, stronger effect = lower value
[7] = S. cerevisiae deletion strains, locus YDL028C, strain MPS1, stronger effect = lower value
[8] = S. cerevisiae deletion strains, locus YDL101C, strain DUN1, stronger effect = lower value
[9] = S. cerevisiae deletion strains, locus YDL108W, strain KIN28, stronger effect = lower value
[10] = S. cerevisiae deletion strains, locus YDL132W, strain cdc53, stronger effect = lower value
[11] = S. cerevisiae deletion strains, locus YDL214C, strain PRR2, stronger effect = lower value
[12] = S. cerevisiae deletion strains, locus YDR052C, strain DBF4, stronger effect = lower value
[13] = S. cerevisiae deletion strains, locus YDR054C, strain cdc34, stronger effect = lower value
[14] = S. cerevisiae deletion strains, locus YDR226W, strain ADK1, stronger effect = lower value
[15] = S. cerevisiae deletion strains, locus YDR477W, strain SNF1, stronger effect = lower value
[16] = S. cerevisiae deletion strains, locus YER123W, strain YCK3, stronger effect = lower value
[17] = S. cerevisiae deletion strains, locus YER133W, strain GLC7, stronger effect = lower value
[18] = S. cerevisiae deletion strains, locus YFL009W, strain cdc4, stronger effect = lower value
[19] = S. cerevisiae deletion strains, locus YFL029C, strain CAK1, stronger effect = lower value
[20] = S. cerevisiae deletion strains, locus YFR003C, strain YPI1, stronger effect = lower value
[21] = S. cerevisiae deletion strains, locus YFR019W, strain FAB1, stronger effect = lower value
[22] = S. cerevisiae deletion strains, locus YFR028C, strain CDC14, stronger effect = lower value
[23] = S. cerevisiae deletion strains, locus YGR040W, strain KSS1, stronger effect = lower value
[24] = S. cerevisiae deletion strains, locus YGR052W, strain FMP48, stronger effect = lower value
[25] = S. cerevisiae deletion strains, locus YGR092W, strain DBF2, stronger effect = lower value
[26] = S. cerevisiae deletion strains, locus YHR030C, strain SLT2, stronger effect = lower value
[27] = S. cerevisiae deletion strains, locus YHR079C, strain IRE1, stronger effect = lower value
[28] = S. cerevisiae deletion strains, locus YHR082C, strain KSP1, stronger effect = lower value
[29] = S. cerevisiae deletion strains, locus YHR205W, strain SCH9, stronger effect = lower value
[30] = S. cerevisiae deletion strains, locus YIL147C, strain SLN1, stronger effect = lower value
[31] = S. cerevisiae deletion strains, locus YJL095W, strain BCK1, stronger effect = lower value
[32] = S. cerevisiae deletion strains, locus YJL128C, strain PBS2, stronger effect = lower value
[33] = S. cerevisiae deletion strains, locus YJL157C, strain FAR1, stronger effect = lower value
[34] = S. cerevisiae deletion strains, locus YJR016C, strain ILV3, stronger effect = lower value
[35] = S. cerevisiae deletion strains, locus YJR066W, strain TOR1 (second series), stronger effect = lower value
[36] = S. cerevisiae deletion strains, locus YJR066W, strain TOR1, stronger effect = lower value
[37] = S. cerevisiae deletion strains, locus YKL048C, strain ELM1, stronger effect = lower value
[38] = S. cerevisiae deletion strains, locus YKL067W, strain YNK1, stronger effect = lower value
[39] = S. cerevisiae deletion strains, locus YKL101W, strain HSL1, stronger effect = lower value
[40] = S. cerevisiae deletion strains, locus YKL193C, strain SDS22, stronger effect = lower value
[41] = S. cerevisiae deletion strains, locus YKL203C, strain TOR2, stronger effect = lower value
[42] = S. cerevisiae deletion strains, locus YLR113W, strain HOG1, stronger effect = lower value
[43] = S. cerevisiae deletion strains, locus YLR133W, strain CKI1, stronger effect = lower value
[44] = S. cerevisiae deletion strains, locus YLR403W, strain SFP1, stronger effect = lower value
[45] = S. cerevisiae deletion strains, locus YML070W, strain DAK1, stronger effect = lower value
[46] = S. cerevisiae deletion strains, locus YMR001C, strain CDC5, stronger effect = lower value
[47] = S. cerevisiae deletion strains, locus YMR205C, strain PFK2 (second series), stronger effect = lower value
[48] = S. cerevisiae deletion strains, locus YMR277W, strain FCP1, stronger effect = lower value
[49] = S. cerevisiae deletion strains, locus YNL006W, strain LST8, stronger effect = lower value
[50] = S. cerevisiae deletion strains, locus YNL020C, strain ARK1, stronger effect = lower value
[51] = S. cerevisiae deletion strains, locus YNL161W, strain CBK1, stronger effect = lower value
[52] = S. cerevisiae deletion strains, locus YNL183C, strain NPR1, stronger effect = lower value
[53] = S. cerevisiae deletion strains, locus YNL207W, strain RIO2, stronger effect = lower value
[54] = S. cerevisiae deletion strains, locus YNL222W, strain SSU72, stronger effect = lower value
[55] = S. cerevisiae deletion strains, locus YNL307C, strain MCK1 (second series), stronger effect = lower value
[56] = S. cerevisiae deletion strains, locus YOL078W, strain AVO1, stronger effect = lower value
[57] = S. cerevisiae deletion strains, locus YOL136C, strain PFK27, stronger effect = lower value
[58] = S. cerevisiae deletion strains, locus YOR061W, strain CKA2, stronger effect = lower value
[59] = S. cerevisiae deletion strains, locus YOR119C, strain RIO1, stronger effect = lower value
[60] = S. cerevisiae deletion strains, locus YOR231W, strain MKK1, stronger effect = lower value
[61] = S. cerevisiae deletion strains, locus YOR329C, strain SCD5, stronger effect = lower value
[62] = S. cerevisiae deletion strains, locus YPL031C, strain PHO85, stronger effect = lower value
[63] = S. cerevisiae deletion strains, locus YPL153C, strain RAD53, stronger effect = lower value
[64] = S. cerevisiae deletion strains, locus YPL204W, strain HRR25, stronger effect = lower value
[65] = S. cerevisiae deletion strains, locus YPL209C, strain IPL1, stronger effect = lower value
[66] = S. cerevisiae deletion strains, locus YPL256C, strain CLN2, stronger effect = lower value
[67] = S. cerevisiae deletion strains, locus YPR025C, strain CCL1, stronger effect = lower value
[68] = S. cerevisiae deletion strains, locus YPR106W, strain ISR1, stronger effect = lower value
[69] = S. cerevisiae deletion strains, locus YPR111W, strain DBF20, stronger effect = lower value
[70] = S. cerevisiae deletion strains, strain NNK1, stronger effect = lower value
[71] = S. cerevisiae deletion strains, strain TSCII, stronger effect = lower value
[72] = S. cerevisiae deletion strains, locus YAL013W, strain DEP1, stronger effect = lower value
[73] = S. cerevisiae deletion strains, locus YDR150W, strain NUM1, stronger effect = lower value
[74] = S. cerevisiae deletion strains, locus YGR078C, strain PAC10, stronger effect = lower value
[75] = S. cerevisiae deletion strains, locus YPL241C, strain CIN2, stronger effect = lower value

Measured: normalized growth

Cn1nc(-c2ccccc2)c(O)c(N=Nc2ccccc2)c1=O
inactive: [1] 0.964 | [2] 0.972 | [3] 0.957 | [4] 0.96 | [5] 0.976 | [6] 0.983 | [7] 0.963 | [8] 0.972 | [9] 0.962 | [10] 0.968 | [11] 0.906 | [12] 0.985 | [13] 0.971 | [14] 0.971 | [15] 0.917 | [16] 0.858 | [17] 0.898 | [18] 0.969 | [19] 0.969 | [20] 0.971 | [21] 0.898 | [22] 0.974 | [23] 0.905 | [24] 0.998 | [25] 0.913 | [26] 0.931 | [27] 0.982 | [28] 0.964 | [29] 0.943 | [30] 0.964 | [31] 0.993 | [32] 0.95 | [33] 0.89 | [34] 0.976 | [35] 0.854 | [36] 0.981 | [37] 0.944 | [38] 0.906 | [39] 0.921 | [40] 0.968 | [41] 0.98 | [42] 0.953 | [43] 0.944 | [44] 0.89 | [45] 0.885 | [46] 0.961 | [47] 0.937 | [48] 0.973 | [49] 0.967 | [50] 0.927 | [51] 0.965 | [52] 1 | [53] 0.964 | [54] 0.966 | [55] 0.941 | [56] 0.968 | [57] 0.907 | [58] 0.864 | [59] 0.952 | [60] 0.95 | [61] 0.974 | [62] 0.918 | [63] 0.914 | [64] 0.93 | [65] 0.972 | [66] 0.998 | [67] 0.97 | [68] 0.977 | [69] 0.988 | [70] 0.966 | [71] 0.963

Cn1c(=O)c2[nH]c(-c3ccccc3)nc2n(C)c1=O
inactive: [72] 0.995 | S. cerevisiae deletion strains, locus YAL040C, strain CLN3, stronger effect = lower value 0.984 | S. cerevisiae deletion strains, locus YCL061C, strain MRC1 (second series), stronger effect = lower value 0.983 | [73] 0.975 | S. cerevisiae deletion strains, locus YDR363W, strain ESC2, stronger effect = lower value 1.01 | S. cerevisiae deletion strains, locus YER002W, strain NOP16, stronger effect = lower value 0.97 | [74] 1 | S. cerevisiae deletion strains, locus YNL175C, strain NOP13, stronger effect = lower value 0.986 | S. cerevisiae deletion strains, locus YNL197C, strain WHI3, stronger effect = lower value 0.99 | S. cerevisiae deletion strains, locus YNL224C, strain SQS1, stronger effect = lower value 0.992 | S. cerevisiae deletion strains, locus YOR083W, strain WHI5 (second series), stronger effect = lower value 1 | [75] 0.992

O=c1c(-c2ccccc2)c(O)c2cccc3c4ccccc4n1c23
active: [1] 0.117 | [2] 0.121 | [3] 0.13 | [4] 0.148 | [5] 0.215 | [6] 0.154 | [7] 0.142 | [8] 0.226 | [9] 0.247 | [10] 0.167 | [11] 0.0962 | [12] 0.344 | [13] 0.128 | [14] 0.523 | [15] 0.134 | [16] 0.113 | [17] 0.105 | [18] 0.14 | [19] 0.115 | [20] 0.12 | [21] 0.118 | [22] 0.145 | [23] 0.124 | [24] 0.13 | [25] 0.11 | [26] 0.149 | [27] 0.143 | [28] 0.157 | [29] 0.0087 | [30] 0.123 | [31] 0.141 | [32] 0.133 | [33] 0.0913 | [34] 0.168 | [35] 0.131 | [36] 0.135 | [37] 0.122 | [38] 0.0882 | [39] 0.113 | [40] 0.139 | [41] 0.146 | [42] 0.185 | [43] 0.106 | [44] 0.00673 | [45] 0.0964 | [46] 0.119 | [47] 0.1 | [48] 0.165 | [49] 0.11 | [50] 0.115 | [51] 0.133 | [52] 0.161 | [53] 0.131 | [54] 0.11 | [55] 0.118 | [56] 0.123 | [57] 0.106 | [58] 0.0936 | [59] 0.146 | [60] 0.122 | [61] 0.12 | [62] 0.124 | [63] 0.109 | [64] 0.126 | [65] 0.129 | [66] 0.15 | [67] 0.149 | [68] 0.141 | [69] 0.147 | [70] 0.114 | [71] 0.112

Cn1c(=O)c(-c2ccccc2)c(O)c2ccccc21
active: [72] 0.868 | S. cerevisiae deletion strains, locus YBR229C, strain ROT2, stronger effect = lower value 0.887 | [8] 0.636 | [74] 0.871 | [26] 0.533 | S. cerevisiae deletion strains, locus YJL187C, strain SWE1, stronger effect = lower value 0.826 | S. cerevisiae deletion strains, locus YJR043C, strain POL32, stronger effect = lower value 0.842 | S. cerevisiae deletion strains, locus YJR075W, strain HOC1, stronger effect = lower value 0.881 | S. cerevisiae deletion strains, locus YLR039C, strain RIC1, stronger effect = lower value 0.75 | S. cerevisiae deletion strains, locus YLR058C, strain SHM2 (second series), stronger effect = lower value 0.926 | S. cerevisiae deletion strains, locus YLR085C, strain ARP6, stronger effect = lower value 0.438 | S. cerevisiae deletion strains, locus YLR262C, strain YPT6, stronger effect = lower value 0.81 | S. cerevisiae deletion strains, locus YMR219W, strain ESC1, stronger effect = lower value 0.945 | S. cerevisiae deletion strains, locus YMR263W, strain SAP30, stronger effect = lower value 0.898 | S. cerevisiae deletion strains, locus YNL153C, strain GIM3, stronger effect = lower value 0.878 | S. cerevisiae deletion strains, locus YNL322C, strain KRE1, stronger effect = lower value 0.932 | S. cerevisiae deletion strains, locus YNR030W, strain Alg12, stronger effect = lower value 0.837 | [75] 0.816 | S. cerevisiae deletion strains, locus YPR135W, strain CTF4, stronger effect = lower value 0.442 | S. cerevisiae strains, strain wild type, stronger effect = lower value 0.9
inactive: [73] 0.825 | S. cerevisiae deletion strains, locus YEL061C, strain CIN8, stronger effect = lower value 0.921 | S. cerevisiae deletion strains, locus YGR229C, strain SMI1, stronger effect = lower value 0.953 | S. cerevisiae deletion strains, locus YHR087W, strain rtc3, stronger effect = lower value 0.99 | S. cerevisiae deletion strains, locus YKL190W, strain CNB1, stronger effect = lower value 0.942 | S. cerevisiae deletion strains, locus YML094W, strain GIM5, stronger effect = lower value 0.968 | S. cerevisiae deletion strains, locus YMR307W, strain GAS1, stronger effect = lower value 0.767 | S. cerevisiae deletion strains, locus YNL298W, strain CLA4 (second series), stronger effect = lower value 0.84 | S. cerevisiae deletion strains, locus YOL006C, strain TOP1, stronger effect = lower value 0.881 | S. cerevisiae deletion strains, locus YPL055C, strain LGE1, stronger effect = lower value 0.907
